# PubChem BioAssay (NCATS)
# Results filed as inconclusive are left out. Calls of active or inactive are those of the source. Unless noted, calls come from the whole dose curve; as a rule, active = well fitted curve in the direction sought with a large enough effect; inconclusive = small, poorly fitted or top-dose-only effect, or another doubt; inactive = no such curve, though single readings can be large; an effect the other way counts as inactive or inconclusive.
# Experiments:
# [1] = qHTS to identify inhibitors of the type 1 interferon - major histocompatibility complex class I in skeletal muscle: primary screen against the NCATS Pharmaceutical Collection (AID 1347407)
# Procedure, shortened: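 Immortalized human myoblasts (C25cl48) with HiBiT knocked into endogenous HLA-B*08:01 were stimulated with 4.0 ng/ml IFN-beta and treated with compounds ([…] top 46 uM) for 24 hrs at 37 C. HiBiT lytic luminescence read.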
# [2] = qHTS to identify inhibitors of the type 1 interferon - major histocompatibility complex class I in skeletal muscle: primary screen against the NCATS Mechanism Interrogation Plate v5.0 (MIPE) Libary (AID 1347411)
# Procedure, shortened: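 Cells were genome-edited human myoblasts carrying a HiBit tag on endogenous HLA-B. They were treated with IFN-beta (4.0 ng/ml) and titrated compounds (top 46 uM) for 24 hrs before lytic HiBiT detection.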
# [3] = biological target: Protein phosphatase 1D (Homo sapiens) (UniProt O15297); assay: RapidFire Mass Spectrometry qHTS Assay for Modulators of WT P53-Induced Phosphatase 1 (WIP1) (AID 1347424)
# Protein phosphatase 1D (Homo sapiens), sequence (O15297 whole entry, looked up): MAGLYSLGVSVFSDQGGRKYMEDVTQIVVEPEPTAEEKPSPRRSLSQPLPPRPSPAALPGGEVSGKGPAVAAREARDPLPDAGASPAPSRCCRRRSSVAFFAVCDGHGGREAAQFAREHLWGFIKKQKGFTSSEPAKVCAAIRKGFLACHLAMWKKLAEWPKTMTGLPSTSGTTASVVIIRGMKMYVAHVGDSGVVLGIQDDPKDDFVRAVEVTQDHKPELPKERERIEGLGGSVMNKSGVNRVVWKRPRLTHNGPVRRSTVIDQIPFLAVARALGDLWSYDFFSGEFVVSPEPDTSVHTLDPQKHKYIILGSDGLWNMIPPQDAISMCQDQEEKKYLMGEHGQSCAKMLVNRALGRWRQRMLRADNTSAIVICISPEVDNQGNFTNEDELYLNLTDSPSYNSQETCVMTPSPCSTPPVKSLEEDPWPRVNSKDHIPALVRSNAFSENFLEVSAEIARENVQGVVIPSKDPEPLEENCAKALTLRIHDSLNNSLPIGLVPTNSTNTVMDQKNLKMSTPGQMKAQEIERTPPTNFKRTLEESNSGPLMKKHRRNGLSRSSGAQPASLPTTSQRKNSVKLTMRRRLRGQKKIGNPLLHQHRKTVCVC
# Procedure, shortened: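 10 nM WIP1 preincubated with compounds 1 hr at room temperature in pH 7.5 Tris buffer with 30 mM MgCl2, 1 mM TCEP; 2 uM VEPPL-pS-QETFS phosphopeptide for 5 min, formic acid quench; dephosphorylated product quantified by RapidFire MS against labelled standard.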
# [4] = biological target: Protein phosphatase 1D (Homo sapiens) (UniProt O15297); assay: Rhodamine-PBP qHTS Assay for Modulators of WT P53-Induced Phosphatase 1 (WIP1) (AID 1347425)
# Procedure, shortened: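 WIP1 (5 nM final) was preincubated with compound for 1 hour at room temperature. It then dephosphorylated 10 uM VEPPL-pS-QETFS peptide in Tris-HCl pH 7.5 with 30 mM MgCl2. Released Pi was detected by 10 uM Rh-PBP fluorescence (ex 525/em 598 nm) read at 1-min intervals for 11 min, as delta f1 - f0.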
# [5] = qHTS to identify inhibitors of the type 1 interferon - major histocompatibility complex class I in skeletal muscle: primary screen against the NCATS LOPAC collection (AID 1347405)
# Procedure, shortened: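 Cells: C25cl48 human myoblasts, HiBiT-tagged HLA-B*08:01, stimulated with IFN-beta 4.0 ng/ml. Compounds are titrated 1:4.3 over 7 points from 46 uM final and incubated 24 hrs; endogenous MHC class I is quantified by HiBiT lytic luminescence.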
# [6] = qHTS for inhibitors of adenylyl cyclases using a fission yeast platform: a pilot screen against the NCATS LOPAC library (AID 1347410)
# Procedure, shortened: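 S. pombe CHP2027 (AC9-GNAS-PDE4D2) carrying PKA-repressed fbp1-GFP, incubated 18 h at 30C in EMM with LOPAC compounds at up to 57 uM. GFP gain-of-signal read by laser scanning cytometry; DMSO negative control.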
# [7] = Validation qHTS assay for inhibitors of Activation Induced Cytidine Deaminase (AID): UDG Counterscreen signal (AID 1347427)
# Procedure, shortened: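 Counterscreen read of UDG activity (2 U/mL, 4/3x) in the FRET deamination format with AID (1 uM, 4/3x), DJC20/DJC23 substrates (250 nM, 4x), 4 h at room temperature. NaOH stop, fluorescence at 560 ex/665 em.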
# [8] = biological target: Single-stranded DNA cytosine deaminase (Homo sapiens) (UniProt Q9GZX7); assay: Validation qHTS assay for inhibitors of Activation Induced Cytidine Deaminase (AID): AID signal (AID 1347429)
# Single-stranded DNA cytosine deaminase (Homo sapiens), sequence (Q9GZX7 whole entry, looked up): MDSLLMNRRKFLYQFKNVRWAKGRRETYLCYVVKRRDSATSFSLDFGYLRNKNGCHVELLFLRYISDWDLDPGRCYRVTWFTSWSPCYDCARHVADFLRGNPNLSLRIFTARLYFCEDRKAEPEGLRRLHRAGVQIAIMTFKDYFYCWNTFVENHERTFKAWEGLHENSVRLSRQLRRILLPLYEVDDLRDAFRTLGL
# Procedure, shortened: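 In this coupled qHTS, AID deaminates a FRET-labelled ssDNA substrate in the presence of UDG over 4 hr at room temperature. Compounds span up to 114 uM final.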
# [9] = Primary qHTS for Huh7 cytotoxicity: counterscreen for inhibitors of MERS-S pseudotyped particle cell entry (AID 1479147; calls by dose curve)
# [10] = Primary qHTS for inhibitors of MERS-S pseudo-typed particle cell entry (AID 1479149; calls by dose curve)
# [11] = Primary qHTS for Vero E6 cytotoxicity: counterscreen for inhibitors of SARS-S pseudo-typed particle cell entry (AID 1479150; calls by dose curve)
# [12] = qHTS for activators of Nrf2/ARE signaling pathway screened against the NCATS CANVASS Library (AID 1347391)
# Procedure, shortened: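 Cells carrying an ARE-driven beta-lactamase reporter (HepG2 background) are dosed for 16 h, then stained with CCF4. Cell viability in the same wells is measured by CellTiter-Glo luminescence.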
# [13] = qHTS for activators of dead-cell proteases activity screened against the NCATS CANVASS Library (AID 1347392)
# Procedure, shortened: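 HepG2 cells, 2000/well, attached 18 h at 37C, then exposed to compounds (11-point qHTS) for 5 h. Dead-cell protease release read as luminescence from cell-impermeant AAF-aminoluciferin substrate after 15 min at room temperature.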
# [14] = qHTS for inhibitors of ER calcium dysfunction: SERCaMP assay screened against the NCATS CANVASS Library (AID 1347393)
# Procedure, shortened: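 SH-SY5Y GLuc-SERCaMP, 1000 cells/well, 4 h attach; cpd 16 h, 37C/5% CO2; thapsigargin (added as 6x 600 nM) 4 h; coelenterazine; luminescence. Reduced reporter release = ER Ca stabilization.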
# [15] = Vero-766 cells viability qHTS against the NCATS CANVASS Library: Counterscreen for Zika virus inhibition assay (AID 1347394)
# Procedure, shortened: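 Vero 766 cells (1000/well), without Zika virus, were exposed to compounds for 72 h at 37C. Viability was measured by CellTiter Glo luminescence. Media-only wells served as 100% inhibition.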
# [16] = qHTS for inhibitors of Wild type Zika virus screened against the NCATS CANVASS Library (AID 1347396)
# Procedure, shortened: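 Vero 766 (African green monkey) cells, 1000 per well, attached overnight, then compounds were added in an 11-point series before wild-type Zika virus infection. After 72 h at 37C, cell viability was read as CellTiter Glo luminescence.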
# [17] = Viability qHTS for inhibitors of the SERCaMP assay screened against the NCATS CANVASS Library (AID 1347400)
# Procedure, shortened: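 Cytotoxicity counter-screen: ATP content (CellTiter-Glo luminescence) of SH-SY5Y-GLuc SERCaMP MJH297 cells after 48 h at 37C with compounds in an 11-point qHTS series.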
# [18] = Redox Reaction Profiling qHTS: Assay Interference Panel against the NCATS CANVASS Library (AID 1347401)
# Procedure, shortened: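 Compounds in 11-point series incubated with 5 uM resazurin and 200 uM DTT in 50 mM HEPES pH 7.3, 50 mM NaCl. Resorufin fluorescence (Ex 525/Em 598) read before and after 15 min in the dark.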
# [19] = qHTS for inhibitors of Rabies Virus screened against the NCATS CANVASS Library (AID 1347402; calls by dose curve)
# [20] = Primary qHTS for inhibitors of SARS-S pseudo-typed particle cell entry (AID 1479145; calls by dose curve)
smiles,measurement,setting,value
C[C@@H]1CC[C@H]2[C@@H](C)C(=O)O[C@@H]3O[C@@]4(C)CC[C@@H]1[C@]32OO4,Potency,[1],inactive
same,Potency,[2],inactive
same,Potency,[3],inactive
same,outcome,[4],inactive
C[C@H]1CNCCc2ccc(Cl)cc21,Potency,[1],inactive
same,Potency,[3],inactive
same,outcome,[4],inactive
CCN(Cc1ccc(Cl)nc1)/C(=C/[N+](=O)[O-])NC,Potency,[1],inactive
same,Potency,[3],inactive
same,outcome,[4],inactive
CN1CCC(N(Cc2ccccc2)c2ccccc2)CC1,Potency,[1],inactive
same,Potency,[3],inactive
same,outcome,[4],inactive
COc1cc(CC(C)N)cc2c1OCO2 (configuration not stated),Potency,[1],inactive
same,Potency,[3],inactive
same,outcome,[4],inactive
C1CN2CCC1CC2,Potency,[1],inactive
same,Potency,[3],inactive
same,outcome,[4],inactive
NC(=O)CN1CCCC1=O,outcome,[5],inactive
same,Potency,[1],inactive
same,outcome,[6],inactive
same,Potency,[3],inactive
same,outcome,[4],inactive
same,outcome,[7],inactive
same,outcome,[8],inactive
same,Potency,[9],inactive
same,Potency,[10],inactive
same,Potency,[11],inactive
CC[n+]1c(-c2ccccc2)c2cc(N)ccc2c2ccc(N)cc21,Potency,[1],inactive
C[C@@H]1C[C@@H]([C@H](O)CC2CC(=O)NC(=O)C2)C(=O)[C@@H](C)C1,Potency,[1],374 nM (active)
same,Potency,[2],262 nM (active)
same,Potency,[3],inactive
same,outcome,[4],inactive
CN1CCc2cc(Cl)c(O)cc2[C@H]2c3ccccc3CC[C@@H]21,Potency,[1],inactive
same,Potency,[3],inactive
same,outcome,[4],inactive
C[N+](C)(C)CCOC(=O)C(O)(c1ccccc1)c1ccccc1,Potency,[1],inactive
same,Potency,[3],inactive
same,outcome,[4],inactive
COC(=O)C1=CCCN(C)C1,outcome,[5],inactive
same,Potency,[1],inactive
same,outcome,[6],inactive
same,Potency,[3],inactive
same,outcome,[4],inactive
same,outcome,[7],inactive
same,outcome,[8],inactive
COc1ccc(OC)c(CC(C)N)c1 (configuration not stated),Potency,[1],inactive
same,Potency,[3],inactive
same,outcome,[4],inactive
O=C(O)c1nn(Cc2ccc(Cl)cc2Cl)c2ccccc12,outcome,[5],inactive
same,Potency,[1],inactive
same,outcome,[6],inactive
same,Potency,[2],inactive
same,outcome,[7],inactive
same,outcome,[8],inactive
C[C@]12C=CC(=O)C=C1CC[C@@H]1[C@@H]2CC[C@@]2(C)[C@H]1CC[C@]2(C)O,Potency,[1],inactive
same,Potency,[3],inactive
same,outcome,[4],inactive
ClC1=C(Cl)C2(Cl)C(CBr)CC1(Cl)C2(Cl)Cl (configuration not stated),Potency,[1],inactive
same,Potency,[3],inactive
same,outcome,[4],inactive
COc1cc(CC#N)cc(OC)c1OC,Potency,[1],inactive
same,Potency,[3],inactive
same,outcome,[4],inactive
CCNc1nc(Cl)nc(NCC)n1,Potency,[1],inactive
same,Potency,[3],inactive
same,outcome,[4],inactive
Nc1ccc(Cl)cc1C(=O)c1ccccc1F,Potency,[1],inactive
same,Potency,[3],inactive
same,outcome,[4],inactive
NCc1cccnc1,Potency,[1],inactive
same,Potency,[3],inactive
same,outcome,[4],inactive
CC[C@H]1C[C@@H]2C[C@H]3c4[nH]c5ccc(OC)cc5c4CCN(C2)[C@@H]13,Potency,[1],inactive
same,Potency,[3],inactive
same,outcome,[4],inactive
COc1cc(C[C@@H](C)N)c(OC)cc1C,Potency,[1],inactive
same,Potency,[3],inactive
same,outcome,[4],inactive
O=C(O)CCCCCCNC1c2ccccc2CCc2ccccc21,Potency,[1],inactive
same,Potency,[3],inactive
same,outcome,[4],inactive
CCO[C@H]1O[C@@H]2OC3(C)CC[C@H]4[C@H](C)CC[C@@H]([C@H]1C)[C@@]24OO3,Potency,[1],inactive
same,Potency,[3],inactive
same,outcome,[4],inactive
CN(C)CCc1c[nH]c2ccccc12,outcome,[12],inactive
same,outcome,[13],inactive
same,outcome,[14],inactive
same,outcome,[15],inactive
same,outcome,[16],inactive
same,outcome,[17],inactive
same,outcome,[18],inactive
same,outcome,[19],inactive
same,Potency,[1],inactive
same,Potency,[3],inactive
same,outcome,[4],inactive
C[C@@H]1O[C@@H](O[C@@H]2C=C3CC[C@@H]4[C@H](CC[C@]5(C)[C@@H](c6ccc(=O)oc6)CC[C@]45O)[C@@]3(C)CC2)[C@H](O)[C@H](O)[C@H]1O,Potency,[1],3.3 nM (active)
same,Potency,[2],7.4 nM (active)
same,Potency,[3],inactive
same,outcome,[4],inactive
same,Potency,[20],inactive
same,Potency,[10],inactive
C[N+]1(CCC(C(N)=O)(c2ccccc2)c2ccccc2)CCCCC1,Potency,[1],inactive
same,Potency,[3],inactive
same,outcome,[4],inactive
CCc1cc(OC)c(C[C@H](C)N)cc1OC,Potency,[1],inactive
same,Potency,[3],inactive
same,outcome,[4],inactive
CNC(=O)NC(O)C(Cl)(Cl)Cl (configuration not stated),Potency,[1],inactive
same,Potency,[3],inactive
same,outcome,[4],inactive
Oc1c(Br)cc(Br)cc1Br,Potency,[1],inactive
same,Potency,[3],inactive
same,outcome,[4],inactive
CN(C)CCc1c[nH]c2cccc(O)c12,Potency,[1],inactive
same,Potency,[3],inactive
same,outcome,[4],inactive
CCCN(CCC)CCc1c[nH]c2ccccc12,Potency,[1],inactive
same,Potency,[3],inactive
same,outcome,[4],inactive
C[C@]12CC[C@H](O)CC1=CC[C@@H]1[C@@H]2CC[C@]2(C)C(=O)CC[C@@H]12,Potency,[1],inactive
same,Potency,[2],inactive
same,Potency,[3],inactive
same,outcome,[4],inactive
same,Potency,[20],inactive
same,Potency,[9],inactive
same,Potency,[10],inactive
same,Potency,[11],inactive
O=C1NCN(c2ccccc2)C12CCN(CCCOc1ccc(F)cc1)CC2,Potency,[1],inactive
same,Potency,[3],inactive
same,outcome,[4],inactive
CN1C(=O)CN=C(c2ccccc2)c2cc(Cl)ccc21,Potency,[1],inactive
same,Potency,[3],inactive
same,outcome,[4],inactive
COc1ccc(C(=O)N2CCCC2=O)cc1,outcome,[5],inactive
same,Potency,[1],inactive
same,outcome,[6],inactive
same,Potency,[2],inactive
same,Potency,[3],inactive
same,outcome,[4],inactive
same,outcome,[7],inactive
same,outcome,[8],inactive
same,Potency,[20],inactive
same,Potency,[9],inactive
same,Potency,[10],inactive
same,Potency,[11],inactive
